This is an account of results in PubChem BioAssay (EPA / NIEHS).

Molecules are shown by their SMILES. Values joined by “and” are separate entries in the source; they are usually repeats but may differ in a detail not shown here. Equal entries are not always repeated. The source holds several records for some structures; these can differ, active in one and inactive in another. Active and inactive are the calls of the source. The calls were made as follows: active = hit-call score of the fitted dose curve at least 0.9, where 1 is the maximum; inactive = score below 0.9.

Read-out in assay [1]: Matrix Metallopeptidase 1 (MMP1), MMP1 (gene 4312)
Nature of the assay: BSK_BF4T_MMP1: BioMAP Diversity Plus: BF4T Assay for Matrix Metallopeptidase 1 (MMP1) Biomarker Activity (AID 2284270). The conditions noted are these: primary human bronchial epithelial cells with fibroblasts. In short, it runs like this:
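MMP-1 quantified by ELISA in primary human bronchial epithelial/dermal fibroblast co-cultures, 24 hours post-dosing, with DMSO as baseline; parallel sulforhodamine B staining (560 nm) tracks overt cytotoxicity.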

Read-out in assay [2]: Matrix Metallopeptidase 3 (MMP3), MMP3 (gene 4314)
Put plainly: BSK_BF4T_MMP3: BioMAP Diversity Plus: BF4T Assay for Matrix Metallopeptidase 3 (MMP3) Biomarker Activity (AID 2284271). The conditions noted are these: primary human bronchial epithelial cells with fibroblasts. An outline of the steps: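 MMP-3 level read by ELISA after 24 h chemical exposure of bronchial epithelial cell/dermal fibroblast co-cultures, fitted upward relative to DMSO. Parallel cultures stained with 0.1% SRB after TCA fixation gauge overt cytotoxicity.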

Read-out in assay [3]: Tissue plasminogen activator (tPA), PLAT (gene 5327)
Nature of the assay: BSK_BF4T_tPA: BioMAP Diversity Plus: BF4T Assay for Tissue plasminogen activator (tPA) Biomarker Activity (AID 2284272). The conditions noted are these: primary human bronchial epithelial cells with fibroblasts. In short, it runs like this: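 tPA level quantified by ELISA at 24 h post-treatment in bronchial epithelial/dermal fibroblast co-cultures, gain of signal scored against DMSO baseline. Parallel cultures stained with 0.1% SRB (560 nm) to flag overt cytotoxicity.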

Read-out in assay [4]: Plasminogen Activator Inhibitor-1 (PAI1), SERPINE1 (gene 5054)
Nature of the assay: BSK_BF4T_PAI1: BioMAP Diversity Plus: BF4T Assay for Plasminogen Activator Inhibitor-1 (PAI1) Biomarker Activity (AID 2284273). The conditions noted are these: primary human bronchial epithelial cells with fibroblasts. An outline of the steps:
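PAI-1 levels quantified by ELISA 24 h post-dosing in bronchial epithelial cell plus dermal fibroblast cultures. Signal gain referenced to DMSO baseline. Sulforhodamine B total-protein staining of parallel wells checked cytotoxicity.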

Read-out in assay [5]: urokinase Plasminogen Activator (uPA), PLAU (gene 5328)
Nature of the assay: BSK_BF4T_uPA: BioMAP Diversity Plus: BF4T Assay for urokinase Plasminogen Activator (uPA) Biomarker Activity (AID 2284275). The conditions noted are these: primary human bronchial epithelial cells with fibroblasts. In short, it runs like this:
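uPA levels measured by ELISA at 24 hours in BF4T cultures (bronchial epithelial cells plus dermal fibroblasts) and compared with DMSO; cytotoxicity tracked in parallel cultures by sulforhodamine B staining.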

Read-out in assay [6]: Matrix Metallopeptidase 9 (MMP9), MMP9 (gene 4318)
Nature of the assay: BSK_BF4T_MMP9: BioMAP Diversity Plus: BF4T Assay for Matrix Metallopeptidase 9 (MMP9) Biomarker Activity (AID 2284276). The conditions noted are these: primary human bronchial epithelial cells with fibroblasts. In short, it runs like this:
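MMP-9 levels were measured by ELISA after 24 h exposure of bronchial epithelial cell/dermal fibroblast co-cultures, with DMSO as baseline. Parallel cultures were stained with 0.1% SRB after TCA fixation, read at 560 nm, to flag overt cytotoxicity.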

Read-out in assay [7]: Interferon-inducible T-cell alpha chemoattractant (ITAC), CXCL11 (gene 6373)
Nature of the assay: BSK_BE3C_ITAC: BioMAP Diversity Plus: BE3C Assay for Interferon-inducible T-cell alpha chemoattractant (ITAC) Biomarker Activity (AID 2284279). The conditions noted are these: primary human bronchial epithelial cells. An outline of the steps:
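ELISA read-out of I-TAC after 24 h chemical dosing of human lung primary bronchial epithelial cells; gain-of-signal fit vs DMSO baseline. Parallel SRB total-protein staining (0.1% SRB, 10% TCA fixation, 560 nm) assessed cytotoxicity.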

Read-out in assay [8]: Epidermal growth factor receptor (EGFR), EGFR (gene 1956)
Nature of the assay: BSK_BE3C_EGFR: BioMAP Diversity Plus: BE3C Assay for Epidermal growth factor receptor (EGFR) Biomarker Activity (AID 2284281). The conditions noted are these: primary human bronchial epithelial cells. An outline of the steps: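 Human primary bronchial epithelial cells were exposed to compound for 24 h, and cell-surface EGFR was then quantified by ELISA. Activity was fitted in the positive direction against the DMSO vehicle baseline.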

Read-out in another assay: KRT18 (gene 3875)
Put plainly: BSK_BE3C_Keratin818: BioMAP Diversity Plus: BE3C Assay for Keratin 818 Biomarker Activity (AID 2284282). The conditions noted are these: primary human bronchial epithelial cells. An outline of the steps: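 ELISA read-out of Keratin 8/18 in BE3C human bronchial epithelial cultures, 24 h post-dosing; positive-direction fit vs DMSO baseline.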

Read-out in assay [9]: Matrix Metallopeptidase 9 (MMP9), MMP9 (gene 4318)
Nature of the assay: BSK_BE3C_MMP9: BioMAP Diversity Plus: BE3C Assay for Matrix Metallopeptidase 9 (MMP9) Biomarker Activity (AID 2284283). The conditions noted are these: primary human bronchial epithelial cells. In short, it runs like this: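 Human primary bronchial epithelial cells exposed 24 h to compound. MMP9 quantified by ELISA. SRB total-protein staining of parallel cultures assesses cytotoxicity. Positive-direction fit relative to DMSO.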

Read-out in assay [10]: Plasminogen activator inhibitor-1 (PAI1), SERPINE1 (gene 5054)
Put plainly: BSK_CASM3C_PAI1: BioMAP Diversity Plus: CASM3C Assay for Plasminogen activator inhibitor-1 (PAI1) Biomarker Activity (AID 2284284). The conditions noted are these: primary human coronary artery smooth muscle cells.

Read-out in assay [11]: Monocyte Chemoattractant Protein-1 (MCP1), CCL2 (gene 6347)
Put plainly: BSK_hDFCGF_MCP1: BioMAP Diversity Plus: hDFCGF Assay for Monocyte Chemoattractant Protein-1 (MCP1) Biomarker Activity (AID 2284285). The conditions noted are these: primary human foreskin fibroblasts. An outline of the steps: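 MCP-1 ELISA readout was taken 24 hours after dosing primary human dermal fibroblasts in the hDFCGF system, with DMSO as baseline. Parallel sulforhodamine B staining of total protein tracked overt cytotoxicity.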

Read-out in assay [12]: Vascular cell adhesion molecule 1 (VCAM1), VCAM1 (gene 7412)
Nature of the assay: BSK_IMphg_VCAM1: BioMAP Diversity Plus: IMphg Assay for Vascular cell adhesion molecule 1 (VCAM1) Biomarker Activity (AID 2284286). The conditions noted are these: primary human endothelial cells with macrophages. In short, it runs like this: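 ELISA read-out of VCAM-1 on venular endothelial cell/macrophage co-cultures at 24 h post-treatment, with DMSO as baseline and positive-direction fitting. Parallel sulforhodamine B total-protein staining (560 nm) served as the overt cytotoxicity measure.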

Read-out in assay [13]: Intercellular Adhesion Molecule 1 (ICAM1), ICAM1 (gene 3383)
Put plainly: BSK_hDFCGF_ICAM1: BioMAP Diversity Plus: hDFCGF Assay for Intercellular Adhesion Molecule 1 (ICAM1) Biomarker Activity (AID 2284287). The conditions noted are these: primary human foreskin fibroblasts. An outline of the steps:
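ICAM-1 ELISA readout 24 h after dosing, DMSO as baseline, in human dermal foreskin fibroblast cultures. Cytotoxicity checked in parallel wells by SRB staining (0.1% SRB, 10% TCA fixation, 560 nm).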

Read-out in the next assay: CD40, CD40 (gene 958)
Nature of the assay: BSK_IMphg_CD40: BioMAP Diversity Plus: IMphg Assay for CD40 Biomarker Activity (AID 2284288). The conditions noted are these: primary human endothelial cells with macrophages. In short, it runs like this:
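ELISA read-out of cell-surface CD40 at 24 h in human venular endothelial cell/macrophage co-cultures. Activity fitted in the positive direction against DMSO; parallel SRB staining (560 nm) gauges overt cytotoxicity.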

Read-out in assay [14]: TIMP metallopeptidase inhibitor 2 (TIMP2), TIMP2 (gene 7077)
Nature of the assay: BSK_hDFCGF_TIMP2: BioMAP Diversity Plus: hDFCGF Assay for TIMP metallopeptidase inhibitor 2 (TIMP2) Biomarker Activity (AID 2284289). The conditions noted are these: primary human foreskin fibroblasts. In short, it runs like this: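 Primary human foreskin fibroblasts in the hDFCGF system, dosed for 24 h; TIMP-2 level measured by ELISA, fitted in the positive direction against DMSO; cytotoxicity checked in parallel by sulforhodamine B total protein staining.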

A short description of assay [15]: BSK_BF4T_SRB: Viability Assessment in the BioMAP Diversity Plus: BF4T Assay (AID 2284274). The conditions noted are these: primary human bronchial epithelial cells with fibroblasts. An outline of the steps:
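Cytotoxicity measured as total protein: cells fixed with 10% TCA, stained with 0.1% SRB, read at 560 nm. Bronchial epithelial/dermal fibroblast co-culture, 24 h after dosing, with positive-direction fitting relative to DMSO.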

Read-out in assay [16]: Interleukin-8 (IL8), CXCL8 (gene 3576)
Put plainly: BSK_IMphg_IL8: BioMAP Diversity Plus: IMphg Assay for Interleukin-8 (IL8) Biomarker Activity (AID 2284277). The conditions noted are these: primary human endothelial cells with macrophages. In short, it runs like this: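 IL-8 levels were measured by ELISA 24 h after dosing in primary human venular endothelial cell–macrophage cultures, referenced to DMSO; parallel SRB staining monitored overt cytotoxicity.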

As to `NC(=O)C(F)(F)C(F)(F)C(F)(F)C(F)(F)C(F)(F)C(F)(F)C(F)(F)F`, the outcome in assay [1], in assay [2], in assay [3], in assay [4], in assay [5] and in assay [6] was inactive. The outcome (in assay [7]; in assay [8]; with KRT18 (gene 3875); in assay [9]; in [10]; in assay [11]) was inactive. The outcome was “inactive” in assay [12]; “inactive” in assay [13]; “inactive” with CD40, CD40 (gene 958).

Take `CCN(CCO)S(=O)(=O)C(F)(F)C(F)(F)C(F)(F)C(F)(F)C(F)(F)C(F)(F)C(F)(F)C(F)(F)F`: the outcome (in assay [1]; in assay [3]; in assay [4]; in assay [5]; in assay [6]; with KRT18 (gene 3875)) was inactive. Moreover, the outcome in assay [10] was “inactive”; in [12], “inactive”; in [13], “inactive”; with CD40, CD40 (gene 958), “inactive”; in assay [14] it was “inactive”. Besides, the AC50 was 13.6 µM (active) in [3]; 47.1 µM (active) and 42.6 µM (active) in assay [7]; 23.2 µM (active) and 13.9 µM (active) in [8]; 21.5 µM (active) and 43.3 µM (active) in assay [9]; 32.7 µM (active) and 30 µM (active) in [11]; 39 µM (active) in assay [12]. Moreover, the concentration at half-maximal activity (AC50) with CD40, CD40 (gene 958) was 36.9 µM (active).

As for `O=C(O)C(F)(F)C(F)(F)C(F)(F)OC(F)(F)F`, the result in assay [1], in [3], in assay [4], in assay [15], in [5] and in assay [6] was inactive. The outcome (in [7]; in assay [8]; with KRT18 (gene 3875); in assay [9]; in assay [10]; in [11]) was inactive. Besides, the outcome in assay [12] is “inactive”; in assay [13], “inactive”; with CD40, CD40 (gene 958), “inactive”.

Take `FC(F)(F)C(F)(F)C(F)(F)CC1CO1` (stereo not drawn): the outcome in assay [1], in assay [2], in assay [3], in [4], in assay [5] and in assay [6] was inactive. Besides, the outcome (in assay [16]; in [7]; in assay [8]; with KRT18 (gene 3875); in assay [9]; in [10]) was inactive. Besides, the outcome was “inactive” in assay [11]; “inactive” in [12]; “inactive” in assay [13]; “inactive” with CD40, CD40 (gene 958).

For `O=S(=O)(Cl)C(F)(F)C(F)(F)C(F)(F)C(F)(F)C(F)(F)C(F)(F)C(F)(F)C(F)(F)F`, the outcome (in assay [1]; in [2]; in [3]; in [5]; with KRT18 (gene 3875); in [10]) was inactive. The outcome is “inactive” in assay [11]; “inactive” in [12]; “inactive” in [13]; “inactive” in the assay with CD40, CD40 (gene 958); “inactive” in [14]. The AC50 in assay [3] was 23.2 µM (active); in assay [4], 44.9 µM (active) and 44.6 µM (active); in assay [5], 30 µM (active); in [6], 49.2 µM (active) and 47.7 µM (active); in [7], 53.8 µM (active) and 55.1 µM (active); in assay [8] it was 22.7 µM (active) and 30 µM (active). Also, the AC50 was 46.7 µM (active) in the assay with KRT18 (gene 3875); 55.1 µM (active) and 55.2 µM (active) in assay [9].
